An excerpt weighted towards active compounds, which were near 4.2% of everything screened.
S1P4 agonist: agonists of human S1P4 receptor | O95977 | 220,000 tested, 0.35% active | activation, % at 4.98 µM | S1P4-expressing cell line, agonist reporter assay | AID 1509; in the data active = activation above about 11%
Target sequence (O95977 whole entry, looked up): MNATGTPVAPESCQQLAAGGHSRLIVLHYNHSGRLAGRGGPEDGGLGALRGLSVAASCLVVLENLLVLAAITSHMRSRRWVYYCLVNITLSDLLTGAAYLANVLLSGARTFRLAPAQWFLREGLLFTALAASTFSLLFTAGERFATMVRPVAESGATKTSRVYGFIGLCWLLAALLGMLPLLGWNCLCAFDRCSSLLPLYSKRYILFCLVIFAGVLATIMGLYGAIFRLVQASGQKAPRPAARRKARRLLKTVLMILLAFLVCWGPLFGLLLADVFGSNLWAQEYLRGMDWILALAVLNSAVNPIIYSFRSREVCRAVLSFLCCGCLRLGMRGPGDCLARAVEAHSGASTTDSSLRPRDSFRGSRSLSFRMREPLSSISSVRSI
Hsp70 act: switches on Hsp70 transcription. 200,000 tested, 0.04% active. activation, % at 10 µM. HeLa Hsp70 promoter luciferase reporter, luminescence; scaled: vehicle 0, proteasome-inhibitor control 100%;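 active = activation above the mean across all tested compounds plus 3 SD, cutoff set per campaign, cut at about 5.5% in these data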
S1P4 antagonist: antagonists of human S1P4 receptor; S1P4-expressing cells, antagonist mode, reporter read-out; inhibition, % at 4.98 µM; 220,000 tested, 0.26% active; in the data active = inhibition above about 29%
CHOP inhibitor: CHOP inhibition in unfolded protein response; CHO-K1 CHOP-promoter luciferase, tunicamycin-induced, 15-18 h; inhibition, % at 10 µM; 220,000 tested, 3.8% active; AID 2732;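 active = compounds that reduced the stress-induced luciferase reporter signal by more than about 70% of percent inhibition, limit read from the data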
Of the large screens only hits and unclear results are named; the others gave an inactive call.

O=C1c2ccncc2C(=O)N1Cc1cccc(Cl)c1	none
O=C(O)c1cc(NC(=O)c2ccc(Cl)c([N+](=O)[O-])c2)cc(C(=O)O)c1	none
COc1ccc(-n2c(SCC(=O)Nc3cc(C)on3)nc3c(c2=O)SCC3)cc1	none
c1ccc(CSc2ncnc3ccccc23)cc1	none
Cc1cc2c(s1)c1cnn(CC(=O)NCCc3ccccc3)c(=O)c1n2C	CHOP inhibitor 87
O=C(NCc1ccccc1)c1ccc(Oc2ccc(C(=O)NCc3ccccc3)cc2)cc1	none
c1ccc2c(NCCCN3CCOCC3)c3ccccc3nc2c1	S1P4 agonist 11
c1ccc(-c2nnc(NC3=NCCC3)o2)cc1	none
Cc1ccc2nc(-c3ccc(NC(=O)CSc4nccc(=O)[nH]4)cc3)sc2c1	none
COc1ccc(CC(=O)Nc2cccc(-c3nnc(-c4ccco4)o3)c2)cc1	none
COc1ccsc1C(=O)N1CCN(Cc2ccc3c(c2)OCO3)CC1	none
COC(Cn1c2c(c3cc(C)ccc31)CCCC2NCc1ccccc1)OC (stereo unspecified)	none (no result: Hsp70 act)
O=C1CN(c2nc(-c3ccccc3)c3cc(Cl)ccc3n2)c2ccccc2N1	CHOP inhibitor 74
CCOc1ccc(Nc2nc(Nc3ccc(O)cc3)nc(C)c2[N+](=O)[O-])cc1	CHOP inhibitor 79.5
CCCCCCCCCCCCCCCC(=O)NCC(COP(=O)([O-])OCC[N+](C)(C)C)OCC (stereo unspecified)	none (no result: S1P4 agonist, Hsp70 act, S1P4 antagonist)
O=C(/C=C/c1ccccc1[N+](=O)[O-])NCc1ccc(Cl)cc1	none
CCCCOc1ccc(CSCCN)cc1Cl	CHOP inhibitor 73.2 (no result: Hsp70 act)
CS(=O)(=O)c1ccc2nc(NC(=O)Nc3ccc(Cl)c(Cl)c3)sc2c1	none
CN1C(=O)/C(=C/c2ccccc2Cl)Sc2ccc(C(=O)NCc3cccnc3)cc21	CHOP inhibitor 81.5
Cc1ccc(C(=O)COC(=O)c2cn(-c3ccccc3)nc2-c2ccccc2)cc1[N+](=O)[O-]	CHOP inhibitor 76
Cc1ccc2nc(-c3ccc(NC(=S)NC(=O)CC(C)C)cc3)sc2c1	CHOP inhibitor 96.1
COc1ccc(Cc2noc(-c3ccc([N+](=O)[O-])cc3)n2)cc1OC	none (no result: Hsp70 act)
COc1cc(Cl)c(C)cc1NC(=O)c1ccc(NS(=O)(=O)c2ccc(F)c(F)c2)cc1	CHOP inhibitor 79
CC(C)(C)c1ccc(/C=N/NC(=S)NC2CCCCC2)cc1	CHOP inhibitor 72.4
CCC(=O)Nc1c(C(=O)N2CCCCCC2)cnn1-c1ccc(C)c(C)c1	none
CCc1ccc2c(c1)C(c1ccc([N+](=O)[O-])cc1)=NNC(c1ccc(F)cc1)=N2	CHOP inhibitor 86
CC(Cc1ccccc1)C(=O)Nc1ccccc1 (stereo unspecified)	none
Cc1cc2c(N=NC(=O)CCc3ccccc3)c(O)[nH]c2cc1Br	CHOP inhibitor 83
NC(=O)NC(c1ccccc1)c1ccccc1	none
COC(=O)c1cc(N=Nc2sc(N)nc2C)cc(C(=O)OC)c1	CHOP inhibitor 80.2 (no result: Hsp70 act)
Cc1cc(C)nc(/N=C(\N)Nc2ccc(SC(F)F)cc2)n1	none (no result: Hsp70 act)
CN(C)c1ccc(C(CN)c2c[nH]c3ccccc23)cc1 (stereo unspecified)	none
CCOc1ccc(NC(=O)c2ccc(F)c(S(=O)(=O)N3CCN(c4ccccn4)CC3)c2)cc1	none
O=C(O)CC/C(=C\c1cc([N+](=O)[O-])ccc1Cl)c1nc2ccccc2s1	none
O=C(c1cnc(N2CCN(c3ccccn3)CC2)c2ccccc12)N1CCN(c2cccc(Cl)c2)CC1	CHOP inhibitor 77
CCC(C)Sc1nc2c(cnn2-c2ccc(C)cc2)c(=O)[nH]1 (stereo unspecified)	none
CS(=O)(=O)N(CC(=O)N1CCN(C(c2ccccc2)c2ccccc2)CC1)C1CCCCC1	CHOP inhibitor 79
O=C(Cn1nc(-c2ccccc2)ccc1=O)Nc1ccc(NC(=O)c2ccccn2)cc1	CHOP inhibitor 94
O=C1/C(=C/c2ccc([N+](=O)[O-])cc2)C=C(c2ccccc2)N1c1ccc(O)cc1	CHOP inhibitor 81
COC(=O)c1cc(OC)c(OC)cc1NC(=O)c1cccc(C)c1	CHOP inhibitor 70
O=C(CCc1nnc(Cc2cccc(C(F)(F)F)c2)o1)NC1CC1	CHOP inhibitor 78.0
O=C(CC1CCCCC1)OCn1nnc2ccccc2c1=O	CHOP inhibitor 82
COc1ccc2c(c1)c1nc3ccccc3nc1n2CCn1c(=O)oc2ccccc21	CHOP inhibitor 95
Cc1nn(Cc2ccccc2)c(Cl)c1/C=C/C(=O)OCC(=O)NC(C)C(C)C (stereo unspecified)	none
O=C(COc1ccc(Br)cc1Br)NC(=O)NC1CCCC1	CHOP inhibitor 87.2
Cc1cccc(C(=O)Nc2ccccc2SCC(=O)Nc2ccc(C)c(Cl)c2)c1	CHOP inhibitor 72.8
COc1ccccc1OC1=NS(=O)(=O)c2ccccc21	none
CCOC(=O)N1CCN(C(=O)COc2ccc(Cl)c(C)c2)CC1	none
CCCN1Cc2cccc(C(=O)Nc3ccc4c(c3)OCCO4)c2C1=O	CHOP inhibitor 77.7
Cc1cccc(Oc2ccc(N)cc2)c1	none
O=C1CN(c2cc(Cl)cc(Cl)c2)C(=O)CN1/N=C/c1cccnc1	none (no result: Hsp70 act)
CCc1nnc(NC(=O)c2cc(S(=O)(=O)N3CCOCC3)ccc2N2CCCCC2)s1	CHOP inhibitor 71.5
COc1ccc(/C=N/NC(=O)c2ccccc2O)cc1CSc1ccccn1	none
CCc1nnc(NC(=O)CCN2C(=O)c3ccccc3C2=O)s1	none
Cc1cc(Oc2ccc(C#N)cc2)nc(NCc2ccccc2)n1	CHOP inhibitor 77
O=C1CC(c2cc(F)ccc2F)c2cc3c(cc2N1)CCC3 (stereo unspecified)	CHOP inhibitor 71.3
Cc1ccc(Oc2cnc3ccccc3n2)cc1	none
CCc1cc(=O)oc2c(CN3CCCC3)c(O)c(Cl)cc12	none (no result: CHOP inhibitor)
COc1ccc(Nc2nc(=O)c3cc([N+](=O)[O-])ccc3s2)cc1	none (no result: Hsp70 act)
N#Cc1cc(-c2ccccc2)nc(Oc2ccc(Cl)cc2)n1	CHOP inhibitor 71.2
Cc1ccc(C)c(NC(=O)Cc2coc3cc4c(cc23)CCC4)c1	CHOP inhibitor 85
COc1cccc(NC(=O)c2ccc(NCCCN3CC(C)CC(C)C3)c([N+](=O)[O-])c2)c1 (stereo unspecified)	none
COc1ccc(C(=O)C2CCCN(Cc3ccc(C#CCCO)cc3)C2)c(OC)c1 (stereo unspecified)	none
COc1ccc(/C=C/C(=O)c2ccc(Cl)s2)cc1O	CHOP inhibitor 84.7
CCOc1ccc(C2C=C(c3ccc(F)cc3)Nc3ncnn32)cc1 (stereo unspecified)	none
CSc1nnc(CSCc2ccc(Cl)cc2Cl)n1-c1ccccc1	CHOP inhibitor 79.3
COc1ccc(OC)c(-c2csc(NC(=O)CSc3ccc([N+](=O)[O-])cc3)n2)c1	none
CC(=O)Nc1ccc(CN2CCCC(CO)(Cc3ccccc3C)C2)cc1 (stereo unspecified)	none
Nc1nc(SCc2ccc(Cl)cc2Cl)n[nH]1	none
COc1cc2nc(NC(=O)c3ccc(Cl)cc3)[nH]c(=O)c2cc1OC	CHOP inhibitor 72
